Sm TGR inh: qHTS Assay for the Inhibitors of Schistosoma Mansoni Peroxiredoxins; Potency, µM (doses to about 114 µM), without a hit: at the highest dose activity change, negative = inhibition, hits mostly inhibitors; AID 485364, 2010; hit rate 3% among 360,000; purified TGR, DTNB reduction, TNB absorbance 405 nm; Schistosoma mansoni thioredoxin glutathione reductase (TGR), Q962Y6; note: % is set by controls: 0 for no effect and ±100 for the full control effect; nearly all actives have a fitted effect of over 60% in size
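First, TGR (20 nM dispensed) and NADPH were mixed with compound. Second, a 15 min room-temperature incubation followed. Third, further NADPH and then DTNB were added to start the reaction. Finally, TNB absorbance was monitored kinetically.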
Pf growth 48h: Primary qHTS for delayed death inhibitors of the malarial parasite plastid, 48 hour incubation; P. falciparum luciferase growth in erythrocytes, 48 h; Potency, µM (titrated, usually from 28.7 µM), for the others: at the top dose activity change, negative = inhibition, usual class: inhibitors; hit rate 5.9% among 310,000; AID 504832, 2011; note: % is set by controls: 0 for no effect and ±100 for the full control effect
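Cell-based growth assay: transgenic P. falciparum expressing firefly luciferase, cultured in red cells within RPMI 1640 containing 0.5% w/v Albumax, 24 mM bicarbonate and gentamycin. A drop in luciferase activity indicates inhibition.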
NS1 function inh: qHTS Assay for Inhibitors of Influenza NS1 Protein Function | Potency, µM (titrated, usually from 46.1 µM), for inactives: top-dose activity, positive = more growth | hit rate 0.4% among 270,000 | AID 2326, 2010; calls by dose curve; note: actives are rising curves; nearly all actives have a fitted effect of over 50% in size
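A cell-based growth assay was used: compounds that relieve NS1-induced slow growth of budding yeast raise OD600. Assay medium was yeast nitrogen base with ammonium sulphate and -URA supplement, pH 6.0, with 2% galactose.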
AMA1-RON2 inh: qHTS for Inhibitors of AMA1-RON; Towards Development of Antimalarial Drug Lead: Primary Screen | Plasmodium falciparum AMA1 (3D7) - RON2 peptide interaction | AlphaScreen AMA1-biotinylated RON2 peptide binding | Potency, µM (titrated, usually from 58.2 µM), without a hit: at the highest dose activity change, negative = inhibition, actives largely listed as inhibitors | hit rate 0.2% among 360,000;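 note: 0% = vehicle wells and -100% = peptide control; nearly all actives have a fitted effect of over 45% in size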
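AMA1 (3D7) with his tag at 25 nM final met compounds first, then biotinylated RON2 peptide at 25 nM; detection used donor plus acceptor beads, 10 µg/mL apiece, read by AlphaScreen after 30 min at room temperature.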
Pf growth 96h: Primary qHTS for delayed death inhibitors of the malarial parasite plastid, 96 hour incubation; P. falciparum luciferase reporter growth, 96 h; Potency, µM (highest dose often 28.7 µM), inactives show top-dose activity change, negative = inhibition, most hits filed as inhibitors; hit rate 6.9% among 320,000; note: % is set by controls: 0 for no effect and ±100 for the full control effect
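Plates of compound plus infected erythrocytes (2% hematocrit, 0.05% parasitemia final) incubate 96 hours, 37 C, 5% CO2. Detection reagent added; reduced luminescence from the parasites' luciferase reporter flags inhibition.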
* hit, by the source's call; ? = inconclusive; . = no result shown; ! = not confirmed by another sample. Rows were chosen to be rich in hits. Some 11% of all compounds tested hit in one or more screens of this group. Unless noted, calls come from the whole dose curve; as a rule, active = well fitted curve in the direction sought with a large enough effect; inconclusive = small, poorly fitted or top-dose-only effect, or another doubt; inactive = no such curve, though single readings can be large; an effect the other way counts as inactive or inconclusive. Potency is the fitted concentration of half-maximal effect.

SMILES	Sm TGR inh	Pf growth 48h	NS1 function inh	AMA1-RON2 inh	Pf growth 96h
COc1ccc2c(ccc[n+]2CC(=O)c2ccccc2)c1	-2%	-22%	18%	-2%	0%
Cc1n[nH]c(C)c1S(=O)(=O)N1CCc2ccccc2C1	-2%	-19%	3%	-11%	10µM*
CC(C)(C)OC(=O)N[C@@H](Cc1ccccc1)c1nnc(S(=O)(=O)Cc2cccc(F)c2)o1	0.4µM*	?	-165%	12%	?
Cc1cc(NC(=O)c2cc(C)on2)n(-c2ccccc2)n1	2%	16%	-5%	12%	63%
O=c1[nH]c(C2CCCN(S(=O)(=O)c3ccccc3Cl)C2)nc2c1nnn2Cc1ccc(OC(F)(F)F)cc1 (stereo unspecified)	4%	.	.	.	.
O=C(NNC(=O)c1cccc(Cl)c1)NNC(=O)c1cccc(Cl)c1	.	.	.	2%	.
CCCCNc1c(-c2ccc(SC(C)CC)c(OC)c2)nc2ccc(Cl)cn12 (stereo unspecified)	.	.	.	11%	.
Cc1ccc(/C=N/NC(=O)c2csc3c2CCCC3)cc1	0%	41%	-12%	-5%	69%
Cc1cc(C)c(/C([O-])=C(/C(=S)Nc2ccc(SC(F)F)cc2)[n+]2ccccc2)cc1C	-12%	12µM*	.	0%	?
CCn1cnc2c1c(=O)n(Cc1cccc([N+](=O)[O-])c1)c(=O)n2Cc1ccccc1	0%	8.3µM*	13%	-16%	?
CCN(c1cccc(C)c1)S(=O)(=O)c1nnc(NC(=O)c2ccccc2Cl)s1	79µM*	.	.	.	.
CCCCNC(=O)c1sc2ncnc(N3CCc4ccccc4C3)c2c1C	15%	?	-4%	-4%	15µM*
CCOC(=O)c1ccc(Nc2ncccc2[N+](=O)[O-])cc1	6%	253%	0%	?	0.59µM*
CCC(=O)N(c1nnc(SCC(=O)Nc2ccccc2Cl)s1)C1CC1	-20%	1%	.	-5%	9%
Cc1cc(SCC(=O)N/N=C/c2ccc(O)c(O)c2O)c(C)cc1Br	35µM*	13µM*	-95%	28%	.
Nc1c(Cl)ncnc1NCCO	-6%	6%	-2%	3%	-15%
Cn1cnnc1Sc1ccc(C(=O)NCCC(c2ccccc2)c2ccccc2)cc1[N+](=O)[O-]	0%	8.3µM*	?	-9%	?
CCCCCC(=O)Nc1nc(C)c(-c2csc(Nc3cc(OC)ccc3OC)n2)s1	30%	6.6µM*	12%	-5%	12µM*
CC(C)[C@H](NC(=O)OC(C)(C)C)c1nnc(S(=O)(=O)Cc2c(F)cccc2Cl)o1	1µM*	-3%	-177%	-2%	.
CCOC(=O)c1cc(-c2ccccc2)sc1NC(=O)C(C)C	0%	?	-3%	9%	?
Cc1c(CNC2CCCCC2)c(C(=O)O)c(C)n1Cc1ccccc1F	-4%	.	.	.	.
CC(C)(C)c1ccc(O)c(CN2CCN(c3ccccc3)CC2)c1	25%	2.1µM*	1%	-2%	1%
CSC1=NNC(c2ccc(C(C)(C)C)cc2)=NN1	-20%	34%	-41%	1%	-26%
O=C(Nc1cccc(C(F)(F)F)c1)c1cc(-c2ccc(Cl)s2)nc2ccccc12	4%	.	.	.	.
O=C1c2ccccc2C(=O)c2c1cccc2N1CCCC1	-7%	66%	-13%	13µM*	0%
SMILES	Sm TGR inh	Pf growth 48h	NS1 function inh	AMA1-RON2 inh	Pf growth 96h
CC(NCc1cccs1)c1ccccc1 (stereo unspecified)	.	36%	-4%	-10%	12µM*
CCCC12CN(C(=O)c3ccc([N+](=O)[O-])cc3)CC(C)(CN(C(=O)c3ccc([N+](=O)[O-])cc3)C1)C2=O	2%	12µM*	-4%	17%	10µM*
CC(Oc1ccc2c(-c3ccccc3)cc(=O)oc2c1)C(=O)NCC1CCC(C(=O)O)CC1 (stereo unspecified)	1%	5.2µM*!	4%	10%	3.3µM*
CC(NC(=O)c1cnc2n(c1=O)CCS2)c1ccccc1 (stereo unspecified)	-19%	0%	-21%	-9%	-23%
COc1ccc(CCNC(=O)Cc2ccc(NC3=NC4CS(=O)(=O)CC4S3)cc2)c(OC)c1 (stereo unspecified)	-15%	3%	-8%	-3%	?
N#Cc1ccc(OCC(=O)Nc2cc(S(=O)(=O)N3CCOCC3)ccc2N2CCCC2)cc1	.	.	.	-6%	.
CCCc1c(C(=O)N/N=C/c2ccoc2)nnn1-c1nonc1N	.	.	.	32%	.
COc1ccc(Cl)cc1NC(=O)Cn1cc2c(n1)CCC(C)C2 (stereo unspecified)	1%	.	.	.	.
CCCS(=O)(=O)c1nnnn1-c1cccc(OC)c1	5.6µM*	?	-90%	3%	-1%
Cn1cnc2c(=O)oc3ccc(S(=O)(=O)N4CCN(c5ccccc5F)CC4)cc3c21	2%	.	.	.	.
CSc1nc2ccc(Nc3nc(N4CCOCC4)nc(N4CCOCC4)n3)cc2s1	-1%	9.3µM*	4%	-4%	.
O=C(NCc1ccco1)c1cc(-c2cccs2)nc2ccccc12	-3%	?	5%	-1%	19µM*
Cc1cc2cc(CNC(=S)Nc3ccc(OC(F)F)cc3)ccc2[nH]1	-24%	-26%	?	82%	-13%
CC(C)N(Cc1nc2ccccc2c(=O)[nH]1)C(=O)c1ccc(NC(=O)CSc2nnnn2C)cc1	-1%	?	.	-6%	13µM*
CCN(CC)S(=O)(=O)c1ccc(N2CCOCC2)c(NS(=O)(=O)c2cccs2)c1	0%	1%	.	-1%	20%
CCOC(=O)C1CCN(C(=O)CCc2c(C)nc3ncnn3c2C)CC1	-15%	.	10%	-17%	15µM*
Cc1ccc(S(=O)(=O)N(C)C)cc1NC(=O)C(C)Sc1ccccc1 (stereo unspecified)	-15%	3%	.	-15%	?
Cc1ccc(C2/C(=C(\O)c3c(C)nc4ccccn34)C(=O)C(=O)N2CCN(C)C)o1 (stereo unspecified)	32µM*	1%	4%	13%	30%
CCCc1n(CC(O)COCc2ccccc2)c2ccccc2[n+]1C (stereo unspecified)	3%	3.3µM*	.	-16%	6%
COc1ccccc1CNc1ccc(-c2nc(-c3cccc(C)c3)no2)cc1[N+](=O)[O-]	2%	.	.	.	.
COc1cccc(CC(NC(C)=O)C(=O)NC2CCN(S(=O)(=O)c3cccc4ccccc34)CC2)c1 (stereo unspecified)	-16%	.	1%	1%	12µM*
